# Measurements reported in ChEMBL document CHEMBL3433997, “St. Jude Leishmania screening dataset” (2016).
# Target: Glucose transporter (Leishmania mexicana) (UniProt O61059)
# Assay: ST_JUDE_LEISH: Cytotoxicity at 2uM final concentration against transgenic Leishmania Mexicana promastigotes LmGT2 that are glucose transport deficient and complemented with the L. Mexicana glucose transporter 2. Activity is measured by DNA content using SYBR green in vitro
# Format: functional
row,Compound,inhibition [%]
1,Cc1cccc2nc(-c3cccc(-c4ccc(NC(=O)c5cccnc5)cc4)c3)[nH]c12,2.31
2,CC(C)(C)OC(=O)N1CCN(c2ccccc2NC(=O)c2cccc(C(F)(F)F)c2Oc2ccc(F)cc2)CC1,0.52
3,Cc1ccc(NC(=O)NC2CCN(c3ccnc4cc(Cl)ccc34)CC2)cc1,8.65
4,CS(=O)(=O)c1ccc(-c2cc(C(F)(F)F)nc(N[C@@H]3CCCC[C@H]3OCc3ccccc3)n2)cc1,1.66
5,CNc1ccc(CNCc2cccc(-c3ccc(-c4nc5cccc(C)c5[nH]4)cc3)c2)cc1,0.87
6,O=C(NCCCCN1CCC(c2ccc3c(c2OCc2ccncc2)CCCC3)CC1)c1ccc(NC(=O)c2ccc(Cl)cc2)cc1,1.29
7,Cc1c(C(=O)NCc2ccncc2)sc2nc(-c3cccc([N+](=O)[O-])c3)cn12,-3.15
8,CCCN(CCCCCCN(CCC)CCc1ccc(O)c(O)c1)CCc1ccc(O)cc1,10.8
9,O=C(Nc1cccc(-c2cccc(-c3nc4ccccc4[nH]3)c2)c1)Nc1ccc(F)c(F)c1F,3.88
10,CCCC(C(CC1CCC(C)CC1)C(=O)NC(CCCNc1ncccn1)C(=O)Nc1nccs1)N(O)C=O (stereo not given),5.63
11,CCCc1cnc2nc(N)nc(N)c2c1C,0.34
12,CC(C)CCNC(=O)C1Cc2c([nH]c3cc(Br)ccc23)C2(CCN(Cc3ccccc3)CC2)N1 (stereo not given),14.8
13,O=C(Nc1cccc(CN2CCCN(Cc3ccc(O)cc3)CC2)c1)c1ccc(Br)cc1,3.89
14,COc1cc2c(cc1C(F)(F)F)N(C(=O)Nc1cc(F)cc(-c3cccnn3)c1)CC2,2.7
15,Cc1ccc(C(=O)Nc2ccc(C)c(OC3CCN(Cc4ccco4)C3)c2)cc1 (stereo not given),7.13
16,CN(C)c1ccc(C=Cc2ccc3ccccc3n2)c(Cl)c1,85.2
17,CC1(C)N=C(N)N=C(N)N1OCCCCON1C(N)=NC(N)=NC1(C)C,3.76
18,Cc1cccc2nc(-c3cccc(-c4cccc(NC(=O)c5cnn6cccnc56)c4)c3)[nH]c12,1.19
19,O=C(/C=C/c1ccc(Cl)c(Cl)c1)NCCCCCN1CCC(NC(=O)c2ccc3ccccc3c2)CC1,1.46
20,CCCCN1CCN(Cc2cccc(NC(=O)c3ccc(Cl)c(Cl)c3)c2)CC1,10.5

row,Compound,inhibition [%]
1,CC1(C)NC(N)=NC(=N)N1OCCCc1cccc(C(F)(F)F)c1,1.25
2,CCN(CCCN1CCCCC1)c1cc(C)nc(Nc2ccc(C(F)(F)F)cc2)n1,3.9
3,O=C(Nc1ccc([N+](=O)[O-])cc1)Nc1cc(C(F)(F)F)ccc1F,3.15
4,Cc1cc(C)c(NC(=O)NC2CCN(CCCCCNC(=O)/C=C/c3ccc(Cl)c(Cl)c3)CC2)c(C)c1,3.81
5,O=C(Nc1cc(Cl)ccc1O)c1cc(-c2ccccc2O)no1,-2.64
6,CN(C(=O)Nc1ccc(C(F)(F)F)cc1)C1CCN(CCCCCNC(=O)/C=C/c2ccc(Cl)c(Cl)c2)CC1,0.47
7,CCCc1cc(NCC)nc(Nc2ccc(F)cc2)n1,3.2
8,Oc1ccc(CCNc2nc(NCCOc3cccc4ccccc34)nc(N3CCNCC3)n2)cc1,2.56
9,COc1ccc2ncc(Cl)c([C@@H](O)CN3CCC(NCc4cc5c(cn4)OCCO5)CC3)c2c1,1.19
10,C[C@H](NC(=O)c1cc(-c2ccc(C(C)(C)C)cc2)no1)C(=O)O.C[C@H](NC(=O)c1conc1-c1ccc(C(C)(C)C)cc1)C(=O)O,1.58
11,NC(=O)c1ccc(NCC(=O)Nc2cccc(-c3cccc(-c4nc5cc(C(F)(F)F)ccc5[nH]4)c3)c2)cc1,1.91
12,Cc1cccc2nc(-c3ccc(-c4cccc(NC(=O)C(C)CN(C)C)c4)cc3)[nH]c12 (stereo not given),3.93
13,N=C(N)Nc1ccc(OCCCCCOc2ccc(NC(=N)N)c(Cl)c2)cc1Cl,-2.62
14,CCN(CC)C(=O)C1CCN(C(C(=O)N2CCN(CC(=O)N3CCCC3)CC2)c2cc3ccccc3o2)CC1 (stereo not given),1.61
15,c1cc(CN2CCN(CCN3CCOCC3)CC2)cc(-c2ccc(-c3nc4ccccc4[nH]3)cc2)c1,9.58
16,COc1ccc(OC)c(NC(=O)C2c3ccccc3C(=O)N(CC(C)C)C2c2cccs2)c1 (stereo not given),-0.44
17,CC1(C)CCCN(Cc2c(O)ccc3c(O)c(-c4nc5ccccc5s4)c(=N)oc23)C1,-2.9
18,O=C(Nc1ccc(-c2cccc(-c3nc4ccccc4[nH]3)c2)cc1)Nc1ccc(F)c(F)c1F,0.32
19,Cc1nc(Nc2ccc(C)c(Cl)c2)c2c(C)noc2n1,4.71
20,N#Cc1ccc2[nH]cc(CN3CCC4(CC3)CN(CCNCc3ccccc3)C(=O)O4)c2c1,-0.76
